PubChem BioAssay AID1159580 (chemical genetic matrix, 2015)
Values joined by “and” are separate entries in the source; they are usually repeats but may differ in a detail not shown here. Equal entries are not always repeated. Out of some 5,500 compounds screened, about 2,000 (36%) were called active. Not shown: some 18% with an inconclusive outcome. Cut-off read from the data, not from the text of the source: active = normalized growth mostly below about 0.91 (no sharp cut-off); inconclusive = no clear call, values can overlap the other calls; inactive = mostly above about 0.92. The list shows a part of the results.

Assay: chemical genetic growth profiling, strain panel (AID 1159580);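 note: tested at 20 µM; growth read once vehicle control cultures reached saturation at 30 °C; 1 = growth at the plate median or of vehicle wells; lower values mean less growth of the strain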
Settings: S. cerevisiae deletion strains, growth OD
[1] = locus YAL013W, strain DEP1, stronger effect = lower value
[2] = locus YBR229C, strain ROT2, stronger effect = lower value
[3] = locus YCL061C, strain MRC1, stronger effect = lower value
[4] = locus YDL101C, strain DUN1, stronger effect = lower value
[5] = locus YEL061C, strain CIN8, stronger effect = lower value
[6] = locus YHR030C, strain SLT2, stronger effect = lower value
[7] = locus YJL187C, strain SWE1, stronger effect = lower value
[8] = locus YJR043C, strain POL32, stronger effect = lower value
[9] = locus YJR075W, strain HOC1, stronger effect = lower value
[10] = locus YKL190W, strain CNB1, stronger effect = lower value
[11] = locus YLR039C, strain RIC1, stronger effect = lower value
[12] = locus YNL153C, strain GIM3, stronger effect = lower value
[13] = locus YPL241C, strain CIN2, stronger effect = lower value

Measured: normalized growth

COC(=O)C/C(N)=C(\C#N)C(=O)OC
inactive: [1] 1 | [2] 0.984 | [3] 1.02 | [4] 1.03 | locus YDR150W, strain NUM1, stronger effect = lower value 1.01 | [5] 0.994 | locus YGR078C, strain PAC10, stronger effect = lower value 1.05 | [6] 1.08 | locus YHR087W, strain rtc3, stronger effect = lower value 0.944 | [7] 1.02 | [8] 1.02 | [9] 1.01 | [10] 0.986 | [11] 0.993 | locus YLR058C, strain SHM2 (second series), stronger effect = lower value 0.983 | locus YLR085C, strain ARP6, stronger effect = lower value 0.995 | locus YLR262C, strain YPT6, stronger effect = lower value 0.982 | locus YML094W, strain GIM5, stronger effect = lower value 0.982 | locus YMR219W, strain ESC1, stronger effect = lower value 0.982 | locus YMR263W, strain SAP30, stronger effect = lower value 1.02 | [12] 1.04 | locus YNL298W, strain CLA4 (second series), stronger effect = lower value 0.999 | locus YNL322C, strain KRE1, stronger effect = lower value 1.01 | locus YNR030W, strain Alg12, stronger effect = lower value 1.03 | locus YPL055C, strain LGE1, stronger effect = lower value 0.975 | [13] 1.01 | locus YPR135W, strain CTF4, stronger effect = lower value 1.08

CC(C)=CCc1c2c(c3occ(-c4ccc(O)cc4)c(=O)c3c1O)C=CC(C)(C)O2
0.886 (active) and 0.97 (inactive): [6]
active: [1] 0.718 | locus YAL030W, strain snc1, stronger effect = lower value 0.876 | locus YBL061C, strain skt5, stronger effect = lower value 0.739 | locus YBR009C, strain hhf1, stronger effect = lower value 0.882 | locus YBR023C, strain chs3, stronger effect = lower value 0.747 | locus YBR231C, strain swc5, stronger effect = lower value 0.751 | locus YBR279W, strain paf1, stronger effect = lower value 0.796 | locus YCL011C, strain gbp2, stronger effect = lower value 0.881 | locus YCL016C, strain dcc1, stronger effect = lower value 0.869 | locus YDL035C, strain GPR1, stronger effect = lower value 0.72 | locus YDL074C, strain BRE1, stronger effect = lower value 0.727 | locus YDL134C, strain PPH21, stronger effect = lower value 0.736 | locus YDL192W, strain arf1, stronger effect = lower value 0.859 | locus YDR069C, strain doa4, stronger effect = lower value 0.711 | locus YDR162C, strain NBP2, stronger effect = lower value 0.664 | locus YDR297W, strain sur2, stronger effect = lower value 0.828 | locus YDR318W, strain mcm21, stronger effect = lower value 0.911 | locus YDR388W, stronger effect = lower value 0.917 | [5] 0.869 | locus YER015W, strain faa2, stronger effect = lower value 0.653 | locus YER167W, strain BCK2, stronger effect = lower value 0.896 | locus YFR010W, strain ubp6, stronger effect = lower value 0.895 | locus YGL086W, strain mad1, stronger effect = lower value 0.861 | locus YGL173C, strain kem1, stronger effect = lower value 0.666 | locus YGL248W, strain PDE1, stronger effect = lower value 0.705 | locus YGL253W, strain hxk2, stronger effect = lower value 0.87 | locus YHR013C, strain ard1, stronger effect = lower value 0.755 | locus YHR027C, strain rpn1, stronger effect = lower value 0.614 | locus YHR129C, strain ARP1, stronger effect = lower value 0.769 | locus YHR142W, strain chs7, stronger effect = lower value 0.838 | locus YHR200W, strain rpn10, stronger effect = lower value 0.893 | locus YIL066C, strain RNR3, stronger effect = lower value 0.663 | locus YIL073C, strain SPO22, stronger effect = lower value 0.537 | locus YJL095W, strain BCK1 (second series), stronger effect = lower value 0.834 | locus YJL164C, strain tpk1, stronger effect = lower value 0.77 | locus YJL166W, strain qcr8, stronger effect = lower value 0.811 | locus YJL187C, strain SWE1 (second series), stronger effect = lower value 0.77 | [7] 0.803 | [8] 0.717 | [9] 0.852 | locus YKL160W, strain elf1, stronger effect = lower value 0.868 | [10] 0.772 | locus YLL026W, stronger effect = lower value 0.915 | locus YLR027C, strain aat2, stronger effect = lower value 0.907 | locus YLR058C, strain SHM2, stronger effect = lower value 0.802 | locus YLR221C, strain rsa3, stronger effect = lower value 0.858 | locus YLR268W, strain sec22, stronger effect = lower value 0.841 | locus YLR320W, strain mms22, stronger effect = lower value 0.863 | locus YLR342W, strain FKS1, stronger effect = lower value 0.775 | locus YLR357W, strain rsc2, stronger effect = lower value 0.814 | locus YLR371W, strain rom2, stronger effect = lower value 0.806 | locus YLR418C, strain cdc73, stronger effect = lower value 0.827 | locus YML016C, strain PPZ1, stronger effect = lower value 0.677 | locus YMR058W, strain fet3, stronger effect = lower value 0.429 | locus YNL128W, strain TEP1, stronger effect = lower value 0.643 | [12] 0.835 | locus YNL209W, strain ssb2, stronger effect = lower value 0.51 | locus YNL233W, strain BNI4, stronger effect = lower value 0.787 | locus YOL006C, strain TOP1, stronger effect = lower value 0.389 | locus YOR061W, strain CKA2, stronger effect = lower value 0.733 | locus YOR069W, strain VPS5, stronger effect = lower value 0.87 | locus YOR070C, strain gyp1, stronger effect = lower value 0.812 | locus YOR083W, strain WHI5, stronger effect = lower value 0.866 | locus YOR106W, strain vam3, stronger effect = lower value 0.634 | locus YOR184W, strain ser1, stronger effect = lower value 0.869 | locus YOR265W, strain rbl2, stronger effect = lower value 0.888 | locus YPL051W, strain arl3, stronger effect = lower value 0.658 | locus YPL106C, strain sse1, stronger effect = lower value 0.793 | locus YPR167C, strain met16, stronger effect = lower value 0.913 | strain wtn01, stronger effect = lower value 0.811
0.719 (active) and 0.977 (inactive): locus YJL095W, strain BCK1, stronger effect = lower value
inactive: locus YAL021C, strain ccr4, stronger effect = lower value 0.962 | locus YAL026C, strain drs2, stronger effect = lower value 0.911 | locus YBR021W, strain FUR4, stronger effect = lower value 0.913 | locus YBR171W, strain sec66, stronger effect = lower value 1.01 | [2] 0.929 | locus YCL029C, strain bik1, stronger effect = lower value 0.926 | [3] 0.947 | locus YCL069W, strain vba3, stronger effect = lower value 0.987 | locus YCR088W, strain abp1, stronger effect = lower value 1.01 | locus YDL005C, strain med2, stronger effect = lower value 0.995 | locus YDL040C, strain nat1, stronger effect = lower value 0.991 | [4] 0.903 | locus YDL185W, strain tfp1, stronger effect = lower value 0.995 | locus YDR001C, strain nth1, stronger effect = lower value 1.01 | locus YDR101C, strain arx1, stronger effect = lower value 0.953 | locus YDR137W, strain rgp1, stronger effect = lower value 1.01 | locus YDR159W, strain sac3, stronger effect = lower value 1.07 | locus YDR195W, strain ref2 1.14 | locus YDR334W, strain swr1, stronger effect = lower value 0.92 | locus YDR335W, strain msn5, stronger effect = lower value 0.981 | locus YDR392W, strain spt3, stronger effect = lower value 0.78 | locus YDR502C, strain sam2, stronger effect = lower value 0.938 | locus YEL003W, strain gim4, stronger effect = lower value 0.94 | locus YEL037C, strain rad23, stronger effect = lower value 0.958 | locus YEL061C, strain CIN8 (second series), stronger effect = lower value 1.01 | locus YER016W, strain bim1, stronger effect = lower value 0.963 | locus YER110C, stronger effect = lower value 0.989 | locus YER111C, strain swi4, stronger effect = lower value 0.969 | locus YER155C, strain BEM2 (second series), stronger effect = lower value 0.956 | locus YER155C, strain BEM2, stronger effect = lower value 0.98 | locus YGL078C, strain dbp3, stronger effect = lower value 1 | locus YGL167C, strain pmr1, stronger effect = lower value 0.976 | locus YGL227W, strain vid30, stronger effect = lower value 1.01 | locus YGL240W, strain doc1, stronger effect = lower value 1.02 | locus YGR135W, strain pre9, stronger effect = lower value 0.955 | locus YGR252W, strain gcn5, stronger effect = lower value 1.03 | locus YHR079C, strain IRE1 (second series), stronger effect = lower value 1 | locus YHR079C, strain IRE1, stronger effect = lower value 0.992 | locus YHR094C, strain hxt1, stronger effect = lower value 1.01 | locus YIL125W, strain kgd1, stronger effect = lower value 0.982 | locus YIR030C, strain dcg1, stronger effect = lower value 0.995 | locus YJL092W, strain hpr5, stronger effect = lower value 0.977 | locus YJL115W, strain asf1, stronger effect = lower value 1.01 | locus YJL129C, strain trk1, stronger effect = lower value 1.02 | locus YJL134W, strain LCB3, stronger effect = lower value 0.944 | locus YJL154C, strain vps35, stronger effect = lower value 1.01 | locus YJL168C, strain set2, stronger effect = lower value 0.996 | locus YJR066W, strain TOR1, stronger effect = lower value 0.906 | locus YKL009W, strain mrt4, stronger effect = lower value 0.961 | locus YKL068W, stronger effect = lower value 1.01 | locus YKL085W, strain MDH1 (second series), stronger effect = lower value 1.02 | locus YKL085W, strain MDH1, stronger effect = lower value 1.02 | locus YKR001C, strain vps1, stronger effect = lower value 0.927 | locus YKR026C, strain gcn3, stronger effect = lower value 1 | locus YKR091W, strain srl3, stronger effect = lower value 0.98 | locus YLL001W, strain dnm1, stronger effect = lower value 0.937 | locus YLL041C, strain sdh2, stronger effect = lower value 0.982 | [11] 0.863 | locus YLR102C, strain apc9, stronger effect = lower value 1.05 | locus YLR113W, strain HOG1, stronger effect = lower value 0.965 | locus YLR258W, strain gsy2, stronger effect = lower value 0.926 | locus YLR262C, strain YPT6 (second series), stronger effect = lower value 0.881 | locus YLR370C, strain arc18, stronger effect = lower value 0.978 | locus YLR384C, strain iki3, stronger effect = lower value 1 | locus YML032C, strain rad52, stronger effect = lower value 0.987 | locus YML120C, strain ndi1, stronger effect = lower value 0.99 | locus YML124C, strain tub3, stronger effect = lower value 0.994 | locus YMR078C, strain ctf18, stronger effect = lower value 1.03 | locus YMR125W, strain sto1, stronger effect = lower value 1.07 | locus YMR129W, stronger effect = lower value 0.968 | locus YMR205C, strain PFK2, stronger effect = lower value 0.902 | locus YMR223W, strain ubp8, stronger effect = lower value 0.936 | locus YMR231W, strain pep5, stronger effect = lower value 0.948 | locus YMR307W, strain GAS1, stronger effect = lower value 0.724 | locus YNL067W, strain RPL9B, stronger effect = lower value 0.93 | locus YNL071W, strain lat1, stronger effect = lower value 0.943 | locus YNL183C, strain NPR1, stronger effect = lower value 0.908 | locus YNL248C, strain rpa49, stronger effect = lower value 0.951 | locus YNL250W, strain rad50, stronger effect = lower value 0.999 | locus YNL271C, strain bni1, stronger effect = lower value 1.01 | locus YNL298W, strain CLA4, stronger effect = lower value 0.991 | locus YNL307C, strain MCK1, stronger effect = lower value 0.957 | locus YNL322C, strain KRE1 (second series), stronger effect = lower value 1.05 | locus YNR049C, strain mso1, stronger effect = lower value 0.999 | locus YNR052C, strain pop2, stronger effect = lower value 1 | locus YOL012C, strain htz1 0.443 | locus YOL147C, strain pex11, stronger effect = lower value 1 | locus YOR001W, strain rrp6, stronger effect = lower value 0.988 | locus YOR080W, strain dia2, stronger effect = lower value 0.934 | locus YOR136W, strain idh2, stronger effect = lower value 0.996 | locus YOR144C, strain elg1, stronger effect = lower value 1 | locus YOR231W, strain MKK1, stronger effect = lower value 0.991 | locus YOR270C, strain vph1, stronger effect = lower value 0.849 | locus YOR290C, strain snf2, stronger effect = lower value 1 | locus YOR316C, strain cot1, stronger effect = lower value 0.988 | locus YPL078C, strain atp4, stronger effect = lower value 0.985 | locus YPL240C, strain hsp82, stronger effect = lower value 0.957 | [13] 0.936 | locus YPL256C, strain CLN2, stronger effect = lower value 1 | locus YPR119W, strain clb2, stronger effect = lower value 1.02 | locus YPR141C, strain kar3, stronger effect = lower value 1.01 | locus YPR163C, strain tif3, stronger effect = lower value 0.979
